From PubChem BioAssay
Activity calls are given as the source filed them. Unless noted, how the calls were made is not given here.

Legend:
[1] = anti-His antibody binders, primary screen, artefact control for SMM control protein annotation, biochemical, small-molecule microarray, 635 nm fluorescence (AID 1128); settings: anti-His Alexa647 antibody binding, higher = more signal;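 further: score merges feature fluorescence with signal-to-noise for each printed compound spot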
[2] = test system: Human papillomavirus type 1a E7 protein (residues 1-88); test: HPV1a E7 small-molecule binders, primary screen, biochemical, small-molecule microarray, residues 1-88, 635 nm (AID 1129); settings: small-molecule microarray binding, fluorescence 635 nm; higher = more signal
[3] = molecular target: Focal adhesion kinase 1 (Homo sapiens) (UniProt Q05397); test: small-molecule microarray binders of FAK, primary screen, biochemical, 635/667 nm fluorescence, BSA, DTT (AID 1130); settings: PTK2 binding, 635 nm fluorescence, higher = more signal;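 further: composite of spot emission at 667 nm and signal to noise over triplicate slides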
Sequence of Focal adhesion kinase 1 (Homo sapiens) (Q05397 whole entry, looked up): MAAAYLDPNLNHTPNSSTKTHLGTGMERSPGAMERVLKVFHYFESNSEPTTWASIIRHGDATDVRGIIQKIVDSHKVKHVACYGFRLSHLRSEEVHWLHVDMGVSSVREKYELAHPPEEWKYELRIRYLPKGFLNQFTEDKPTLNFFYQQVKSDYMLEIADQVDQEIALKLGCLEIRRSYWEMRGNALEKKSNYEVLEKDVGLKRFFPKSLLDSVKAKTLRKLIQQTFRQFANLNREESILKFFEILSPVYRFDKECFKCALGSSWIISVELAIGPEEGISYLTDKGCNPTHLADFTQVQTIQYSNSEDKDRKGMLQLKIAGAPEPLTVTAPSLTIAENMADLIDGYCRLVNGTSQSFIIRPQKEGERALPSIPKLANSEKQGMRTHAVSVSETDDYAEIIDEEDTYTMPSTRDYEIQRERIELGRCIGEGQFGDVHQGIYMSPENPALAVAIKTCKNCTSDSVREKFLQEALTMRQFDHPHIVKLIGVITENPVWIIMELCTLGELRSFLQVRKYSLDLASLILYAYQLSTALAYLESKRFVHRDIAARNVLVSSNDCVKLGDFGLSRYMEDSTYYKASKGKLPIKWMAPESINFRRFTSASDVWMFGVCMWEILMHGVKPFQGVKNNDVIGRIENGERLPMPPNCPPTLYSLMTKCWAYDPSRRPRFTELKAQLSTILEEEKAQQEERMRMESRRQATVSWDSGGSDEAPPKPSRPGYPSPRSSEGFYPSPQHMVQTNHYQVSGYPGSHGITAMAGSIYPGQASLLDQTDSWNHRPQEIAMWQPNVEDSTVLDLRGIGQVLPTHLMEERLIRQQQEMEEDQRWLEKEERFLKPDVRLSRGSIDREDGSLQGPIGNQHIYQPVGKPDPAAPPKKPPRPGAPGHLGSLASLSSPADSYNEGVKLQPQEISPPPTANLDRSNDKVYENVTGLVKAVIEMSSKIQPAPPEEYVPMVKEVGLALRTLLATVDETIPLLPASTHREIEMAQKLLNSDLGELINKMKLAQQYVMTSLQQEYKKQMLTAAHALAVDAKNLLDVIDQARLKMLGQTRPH

[4] = test system: Fibrinogen (Alexa647-labelled); test: fibrinogen binders on compound microarrays, profiling panel, artefact control for SMM control-protein annotation, biochemical, small-molecule microarray, 635/667 nm fluorescence (AID 1131); settings: fibrinogen-A647 binding fluorescence, higher = more signal;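 further: z-score merges 667 nm fluorescence with per-spot signal-to-noise over triplicate slides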
[5] = molecular target: Follistatin (Homo sapiens) (UniProt P19883); test: follistatin binders on small-molecule microarrays, primary screen, biochemical, small-molecule microarray, 635/667 nm fluorescence (AID 1132); settings: FST binding, 635 nm fluorescence, higher = more signal
Sequence of Follistatin (Homo sapiens) (P19883 whole entry, looked up): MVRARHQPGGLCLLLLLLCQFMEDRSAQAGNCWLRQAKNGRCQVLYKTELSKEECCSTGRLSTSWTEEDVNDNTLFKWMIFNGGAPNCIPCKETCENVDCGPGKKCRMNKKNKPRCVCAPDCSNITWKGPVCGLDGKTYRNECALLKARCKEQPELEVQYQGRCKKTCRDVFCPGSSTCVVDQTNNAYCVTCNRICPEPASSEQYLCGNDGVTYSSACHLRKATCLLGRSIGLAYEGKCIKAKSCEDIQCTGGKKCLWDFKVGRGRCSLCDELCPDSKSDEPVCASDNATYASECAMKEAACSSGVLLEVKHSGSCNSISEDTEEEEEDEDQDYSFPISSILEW

[6] = molecular target: Fibroblast growth factor 2 (Homo sapiens) (UniProt P09038); test: FGF2 binders on small-molecule microarrays, primary screen, biochemical, small-molecule microarray, 635/667 nm fluorescence (AID 1133); settings: small-molecule microarray binding, FGF2, fluorescence 635/667; higher = more signal
Sequence of Fibroblast growth factor 2 (Homo sapiens) (P09038 whole entry, looked up): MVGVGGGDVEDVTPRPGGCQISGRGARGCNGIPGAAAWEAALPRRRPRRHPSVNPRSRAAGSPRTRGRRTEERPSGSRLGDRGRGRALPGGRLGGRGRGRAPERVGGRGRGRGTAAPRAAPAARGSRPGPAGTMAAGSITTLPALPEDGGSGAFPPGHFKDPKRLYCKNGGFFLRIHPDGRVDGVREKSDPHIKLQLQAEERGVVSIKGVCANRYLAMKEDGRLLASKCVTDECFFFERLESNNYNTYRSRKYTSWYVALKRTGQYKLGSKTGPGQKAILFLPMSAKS

[7] = mitochondrial membrane potential change in A549 cells, profiling panel, cell-based, JC-1 fluorescence, basal, 24 h, 100 nL (AID 1138); settings: higher = more signal;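 further: A549 lung adenocarcinoma cells under basal conditions with no added stimulus; test concentration not given here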
Lefty1 = Lefty1 binders on small-molecule microarrays, primary screen, biochemical, small-molecule microarray, 635/667 nm fluorescence (AID 1139); settings: small-molecule microarray binding, fluorescence 635/667; higher = more signal
[8] = test system: wheat germ agglutinin (Triticum aestivum), Alexa647-labelled; test: wheat germ agglutinin binders on compound microarrays, profiling panel, artefact control for SMM control-protein annotation, biochemical, small-molecule microarray, 635/667 nm fluorescence (AID 1140); settings: WGA-A647 binding, 635 nm fluorescence, higher = more signal;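 further: score merges 667 nm feature emission with signal to noise over triplicate slides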
[9] = molecular target: Luciferin 4-monooxygenase (Photinus pyralis) (UniProt P08659); test: firefly luciferase enzyme inhibitors, primary screen, biochemical, luminescence, purified enzyme, 2006 set (AID 1141); settings: SteadyGlo luminescence, 30 min, higher = more signal, called active from +8 up or from −8 down;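 further: cell-free assay with purified firefly luciferase at 100 ng per well in PBS; test concentration not given here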
Sequence of Luciferin 4-monooxygenase (Photinus pyralis) (P08659 whole entry, looked up): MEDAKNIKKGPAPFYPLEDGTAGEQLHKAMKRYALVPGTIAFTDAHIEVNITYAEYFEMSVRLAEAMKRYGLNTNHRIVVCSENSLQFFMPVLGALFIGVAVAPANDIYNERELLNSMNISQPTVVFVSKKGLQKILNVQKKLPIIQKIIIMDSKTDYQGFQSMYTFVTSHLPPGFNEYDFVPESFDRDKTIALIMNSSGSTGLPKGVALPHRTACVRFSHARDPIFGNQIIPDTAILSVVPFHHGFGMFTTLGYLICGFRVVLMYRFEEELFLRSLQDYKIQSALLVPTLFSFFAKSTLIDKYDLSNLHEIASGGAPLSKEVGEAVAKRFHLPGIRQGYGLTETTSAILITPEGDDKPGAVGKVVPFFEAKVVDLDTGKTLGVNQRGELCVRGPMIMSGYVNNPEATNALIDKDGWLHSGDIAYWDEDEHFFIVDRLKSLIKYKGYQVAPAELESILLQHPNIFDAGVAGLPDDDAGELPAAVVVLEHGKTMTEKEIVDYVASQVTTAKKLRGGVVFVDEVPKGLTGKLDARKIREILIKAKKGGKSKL

[10] = test system: Wnt5a (protein binding on small-molecule microarray); test: Wnt5a binders on small-molecule microarray, primary screen, biophysical, 635/667 nm fluorescence (AID 1142); settings: 635 nm fluorescence, higher = more signal;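 further: fluorescence read at 667 nm with signal to noise per printed feature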
[11] = cell viability in Huh7 cells, primary screen, cytotoxicity control for HCV replication inhibitor project, CellTiter-Glo luminescence, basal, 48 h (AID 1143); settings: Huh7 HCV replicon, higher = more signal, called active from +8 up or from −8 down;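 further: Huh7 hepatoma cells carrying a hepatitis C replication reporter with no stimulus; test concentration not given here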
[12] = P. aeruginosa biofilm formation inhibitors, primary screen, PAO1 strain, BacTiter-Glo luminescence, LB-PBS (AID 1144); settings: 12 h, higher = more signal
[13] = CREB reporter modulators without forskolin, primary screen, cell-based, PC12, CRE-LacZ reporter, unstimulated (AID 1145); settings: no forskolin, luminescence, 4.5 h, higher = more signal, called active from +8 up or from −8 down
[14] = CREB reporter modulators under forskolin, primary screen, cell-based, PC12, CRE-LacZ reporter, forskolin-stimulated (AID 1146); settings: luminescence, 4.5 h, higher = more signal, called active from +8 up or from −8 down;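 further: PC12 cells with 6xCRE LacZ reporter stimulated by forskolin 10 µM; beta-galactosidase reporter signal reflecting CREB driven transcription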
[15] = molecular target: Streptavidin (Streptomyces avidinii) (UniProt P22629); test: streptavidin binders on small-molecule microarray, primary screen, artefact control for SMM compound annotation, biophysical, 635/667 nm fluorescence (AID 1147); settings: streptavidin binding, higher = more signal;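 further: signal reflects streptavidin binding to arrayed compounds as a control protein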
Sequence of Streptavidin (Streptomyces avidinii) (P22629 whole entry, looked up): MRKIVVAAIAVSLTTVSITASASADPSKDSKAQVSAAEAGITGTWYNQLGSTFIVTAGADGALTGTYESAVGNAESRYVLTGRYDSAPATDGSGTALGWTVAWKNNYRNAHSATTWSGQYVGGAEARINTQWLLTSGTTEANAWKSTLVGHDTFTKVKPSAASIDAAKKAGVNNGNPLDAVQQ

[16] = small-molecule binders of probe aInhba, primary screen, biochemical, small-molecule microarray, 635/667 nm fluorescence (AID 1148); settings: higher = more signal;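 further: score merges 667nm spot fluorescence with signal-to-noise for antibody binding to printed compounds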
Torsin-1A (Homo sapiens) [17] = molecular target: Torsin-1A (Homo sapiens) (UniProt O14656); test: torsin A binders from cell lysate, primary screen, small-molecule microarray, wild-type, 635/667 nm (AID 1149); settings: COS7 hTOR1A-WT lysate, 635 nm fluorescence, higher = more signal
Sequence of Torsin-1A (Homo sapiens) (O14656 whole entry, looked up): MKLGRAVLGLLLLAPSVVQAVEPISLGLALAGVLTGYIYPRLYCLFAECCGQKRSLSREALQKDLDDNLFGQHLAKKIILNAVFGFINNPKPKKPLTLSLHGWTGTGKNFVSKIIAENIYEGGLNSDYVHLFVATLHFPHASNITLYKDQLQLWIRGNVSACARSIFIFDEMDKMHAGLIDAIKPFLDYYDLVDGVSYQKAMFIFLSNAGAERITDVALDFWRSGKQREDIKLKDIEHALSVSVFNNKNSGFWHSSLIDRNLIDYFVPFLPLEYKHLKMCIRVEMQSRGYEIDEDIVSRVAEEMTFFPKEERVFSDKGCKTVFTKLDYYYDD

Torsin-1A (Homo sapiens) [18] = molecular target: Torsin-1A (Homo sapiens) (UniProt O14656); test: small-molecule binders of mutant TOR1A in lysate, primary screen, cell lysate, small-molecule microarray, COS7 lysate, 635/667 nm fluorescence (AID 1150); settings: COS7 hTOR1A mutant lysate, 635 nm fluorescence, higher = more signal;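 further: score pools 667 nm emission and signal to noise measuring lysate protein binding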
[19] = test system: Sonic hedgehog protein (Shh); test: small-molecule binders of Shh protein, primary screen, biochemical, small-molecule microarray, 635/667 nm fluorescence (AID 1151); settings: small-molecule microarray binding, 635 nm fluorescence; higher = more signal;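 further: Shh protein binding to compounds spotted on small-molecule microarray slides; score combines spot fluorescence intensity with signal-to-noise across triplicate slides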

Row | SMILES | composite z-score [1] | composite z-score [2] | composite z-score [3] | composite z-score [4] | composite z-score [5] | composite z-score [6] | z-score [7] | composite z-score (Lefty1) | composite z-score [8] | z-score [9] | composite z-score [10] | z-score [11] | z-score [12] | z-score [13] | z-score [14] | composite z-score [15] | composite z-score [16] | composite z-score (Torsin-1A (Homo sapiens) [17]) | composite z-score (Torsin-1A (Homo sapiens) [18]) | composite z-score [19]
1 | CN(C)CCCNC(=O)[C@@H]1c2ccccc2C(=O)N(C2Cc3ccccc3C2)[C@H]1c1ccc(CO)cc1 | 0.0265 | 1.11 | 0.726 | 0.784 | 0.27 | -0.139 | 2.07 | -0.199 | 0.164 | -0.825 (inactive) | -0.128 | -0.701 (inactive) | 0.491 (inactive) | -0.502 (inactive) | -1.14 (inactive) | 0.359 | 0.217 | 0.798 | 0.802 | 0.318
2 | COCCOC(=O)N1C(=O)[C@@]2(c3cc(C#CC4=CCCCC4)ccc31)[C@H](C(=O)N1CCc3cc(OC)c(OC)cc3C1)[C@H]1C(=O)O[C@H](c3ccccc3)[C@H](c3ccccc3)N1[C@@H]2c1ccc(O)cc1 | 1.62 | 1.2 | 0.596 | 0.947 | 0.861 | 0.998 | -0.608 | 0.917 | 0.854 | -0.914 (inactive) | 0.718 | -0.447 (inactive) | 0.108 (inactive) | -0.321 (inactive) | -0.539 (inactive) | 1.85 | 0.467 | 0.544 | 1.23 | 1.67
3 | COc1ccc([Si](C)(C)[C@H]2[C@H](CCn3cc([C@H](O)c4ccccc4)nn3)O[C@@]3(C(=O)N(C)c4c(Br)cc(C)cc43)[C@@H]2C)cc1 | 0.523 | -0.212 | -0.472 | -0.496 | 1.5 | 1.87 | 0.134 | 1.37 | 0.343 | -0.877 (inactive) | -0.0472 | -4.01 (inactive) | -0.23 (inactive) | 7.95 (inactive) | -1.66 (inactive) | -0.124 | -0.208 | 0.877 | 0.19 | 0.964
4 | COc1ccc([Si](C)(C)[C@H]2[C@H](CC(=O)N3Cc4ccccc4C[C@H]3CO)O[C@@]3(C(=O)N(Cc4cccc(N5C(=O)c6cccc7cccc5c67)c4)c4ccccc43)[C@@H]2C)cc1 | 0.577 | 1.16 | 0.463 | -0.0297 | 1.18 | 1.59 | 1.03 | 1.53 | 0.108 | -1.53 (inactive) | 0.862 | -4.55 (inactive) | -0.765 (inactive) | 11 (active) | -1.41 (inactive) | 0.159 | -0.0107 | 1.39 | 0.736 | 2.23
5 | CCOC(=O)C[C@H]1[C@H](OC(=O)c2ccc(C(=O)c3ccccc3)cc2)[C@@H](NC(=O)c2ccc3ccccc3c2)c2cc(OCCCO)ccc2N1C(=O)c1ccc2ccccc2n1 | 0.565 | 0.578 | 0.44 | 0.892 | 0.331 | 0.851 | 2.1 | 0.704 | 0.0601 | -0.818 (inactive) | 0.289 | 0.311 (inactive) | -0.0217 (inactive) | -0.244 (inactive) | -0.643 (inactive) | 0.129 | -0.0774 | 0.182 | 0.819 | 0.94
6 | CN(C)CCCC[C@@H]1NC(=O)[C@H]2C[C@@H](C(=O)O)[C@@H](c3cccc(OCCO)c3)N2C1=O | 3.17 | -0.209 | 0.239 | 0.564 | 1.4 | 0.977 | 1.29 | 1.45 | 0.734 | -1.9 (inactive) | 0.205 | -0.0686 (inactive) | -0.43 (inactive) | 0.0124 (inactive) | 0.0684 (inactive) | -0.414 | 0.216 | 0.717 | 1.1 | 1.84
7 | COc1cc2c(cc1O)C(c1ccc(CN3CCCC3)cc1)N(Cc1ccc([N+](=O)[O-])o1)CC2 (stereo not given) | 0.27 | -0.96 | -0.537 | 0.121 | -0.147 | 0.253 | 1 | -0.606 | 0.522 | -0.659 (inactive) | -0.176 | -0.192 (inactive) | 0.85 (inactive) | 0.299 (inactive) | 0.292 (inactive) | -0.231 | -0.105 | 0.714 | 0.623 | -0.0987
8 | C=C(CCCC)C(=O)CC[C@H](OC(C)=O)c1ccccc1OCCO | 0.0808 | -0.167 | -0.176 | -0.107 | 1.16 | 0.105 | -0.012 | 1.36 | 0.737 | -0.722 (inactive) | 0.241 | -4.57 (inactive) | 1.09 (inactive) | 8.25 (active) | -0.195 (inactive) | -0.478 | 0.0902 | -1.49 | -0.447 | 1.42
9 | C=CCC(OC(C)=O)[C@@H]1[C@@H](N(Cc2cccc3ccccc23)C(=O)c2ccc(-c3ccccc3)cc2)c2cc(OCCCO)ccc2N1C(=O)c1ccc2ccccc2n1 (stereo not given in full) | 0.112 | 0.263 | 0.0785 | 0.677 | 0.537 | -0.0329 | -0.0419 | 0.752 | 0.922 | 0.222 (inactive) | -0.133 | -0.205 (inactive) | 0.409 (inactive) | 0.106 (inactive) | 0.481 (inactive) | 0.582 | 0.195 | 0.178 | 0.309 | 0.664
10 | CCOC(=O)C1=C[C@@H](C(C)(C)C)N(S(=O)(=O)c2ccc(C)cc2)[C@H]1c1ccccc1Cl | 1.31 | 1.2 | 0.393 | 0.776 | 0.953 | 0.119 | 3.94 | 0.386 | 1.18 | 0.927 (inactive) | 0.548 | -3.79 (inactive) | 1.6 (inactive) | 0.986 (inactive) | 1.53 (inactive) | 1.11 | 0.029 | 0.296 | 0.315 | 0.577
